Assay results reported in PMC11006913.
Residue numbers refer to the chain shown, from its start.

Assays:
Assay in all cases: PBM; 200 nM protein, PBS
Conditions in all cases: dsDNA, one strand shown
PAX4 [1] = biological target: T1, PAX4 (Homo sapiens, UniProt O43316 9-242, R200K)
T1 sequence: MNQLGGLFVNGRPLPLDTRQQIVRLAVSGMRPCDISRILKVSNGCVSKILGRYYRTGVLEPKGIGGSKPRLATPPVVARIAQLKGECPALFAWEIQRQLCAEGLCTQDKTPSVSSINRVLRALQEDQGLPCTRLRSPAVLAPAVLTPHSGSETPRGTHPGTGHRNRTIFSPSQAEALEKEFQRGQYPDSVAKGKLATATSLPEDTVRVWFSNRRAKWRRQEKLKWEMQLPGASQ

PAX4 [2] = biological target: T2, PAX4 (Homo sapiens, UniProt O43316 9-242)
T2 sequence: T1 sequence with K192R

PAX4 [3] = biological target: T3, PAX4 (Homo sapiens, UniProt O43316 9-242, R200Q)
T3 sequence: T1 sequence with K192Q

PAX4 [4] = biological target: T4, PAX4 (Homo sapiens, UniProt O43316 9-242, F177V)
T4 sequence: T1 sequence with F169V, K192R

PAX4 [5] = biological target: T5, PAX4 (Homo sapiens, UniProt O43316 9-242, F177Y)
T5 sequence: T1 sequence with F169Y, K192R

PAX4 [6] = biological target: T6, PAX4 (Homo sapiens, UniProt O43316 9-242, R227W)
T6 sequence: T1 sequence with K192R, R219W

PROP1 [7] = biological target: PROP1 (Homo sapiens, UniProt O75360 56-141)
Chain of PROP1 (Homo sapiens, UniProt O75360 56-141) (O75360 56-141): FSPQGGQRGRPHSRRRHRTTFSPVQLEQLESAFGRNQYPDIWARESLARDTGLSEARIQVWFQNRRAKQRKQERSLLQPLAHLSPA

PROP1 [8] = biological target: PROP1 (Homo sapiens, UniProt O75360 56-141, R99H)
Chain of PROP1 (Homo sapiens, UniProt O75360 56-141, R99H) (O75360 56-141 R99H): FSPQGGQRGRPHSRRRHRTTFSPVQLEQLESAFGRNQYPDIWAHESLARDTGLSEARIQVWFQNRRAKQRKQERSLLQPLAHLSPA

PROP1 [9] = biological target: PROP1 (Homo sapiens, UniProt O75360 56-141, F88S)
Chain of PROP1 (Homo sapiens, UniProt O75360 56-141, F88S) (O75360 56-141 F88S): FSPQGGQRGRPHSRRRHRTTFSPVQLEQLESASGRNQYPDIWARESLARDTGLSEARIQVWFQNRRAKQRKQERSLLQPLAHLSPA

Sequence	binding signal (PAX4 [1])	binding signal (PAX4 [2])	binding signal (PAX4 [3])	binding signal (PAX4 [4])	binding signal (PAX4 [5])	binding signal (PAX4 [6])	binding signal (PROP1 [7])	binding signal (PROP1 [8])	binding signal (PROP1 [9])
GGAGGCAC	9.34 upbm affinity estimate (log intensity, higher = more binding, comparable within an allelic series)	9.31 upbm affinity estimate (log intensity, higher = more binding, comparable within an allelic series)	9.57 upbm affinity estimate (log intensity, higher = more binding, comparable within an allelic series)	9.46 upbm affinity estimate (log intensity, higher = more binding, comparable within an allelic series)	9.46 upbm affinity estimate (log intensity, higher = more binding, comparable within an allelic series)	9.48 upbm affinity estimate (log intensity, higher = more binding, comparable within an allelic series)	–	–	–
CCGGGCCC	9.07 upbm affinity estimate (log intensity, higher = more binding, comparable within an allelic series)	9.07 upbm affinity estimate (log intensity, higher = more binding, comparable within an allelic series)	9.07 upbm affinity estimate (log intensity, higher = more binding, comparable within an allelic series)	9.05 upbm affinity estimate (log intensity, higher = more binding, comparable within an allelic series)	9 upbm affinity estimate (log intensity, higher = more binding, comparable within an allelic series)	9.12 upbm affinity estimate (log intensity, higher = more binding, comparable within an allelic series)	6.54 upbm affinity estimate (log intensity, higher = more binding, comparable within an allelic series)	6.73 upbm affinity estimate (log intensity, higher = more binding, comparable within an allelic series)	6.36 upbm affinity estimate (log intensity, higher = more binding, comparable within an allelic series)
CCGCGACC	9.37 upbm affinity estimate (log intensity, higher = more binding, comparable within an allelic series)	9.36 upbm affinity estimate (log intensity, higher = more binding, comparable within an allelic series)	9.36 upbm affinity estimate (log intensity, higher = more binding, comparable within an allelic series)	9.17 upbm affinity estimate (log intensity, higher = more binding, comparable within an allelic series)	9.23 upbm affinity estimate (log intensity, higher = more binding, comparable within an allelic series)	9.24 upbm affinity estimate (log intensity, higher = more binding, comparable within an allelic series)	–	–	–
GCCGGGAC	9.33 upbm affinity estimate (log intensity, higher = more binding, comparable within an allelic series)	9.39 upbm affinity estimate (log intensity, higher = more binding, comparable within an allelic series)	9.37 upbm affinity estimate (log intensity, higher = more binding, comparable within an allelic series)	9.2 upbm affinity estimate (log intensity, higher = more binding, comparable within an allelic series)	9.2 upbm affinity estimate (log intensity, higher = more binding, comparable within an allelic series)	9.24 upbm affinity estimate (log intensity, higher = more binding, comparable within an allelic series)	7.02 upbm affinity estimate (log intensity, higher = more binding, comparable within an allelic series)	6.96 upbm affinity estimate (log intensity, higher = more binding, comparable within an allelic series)	6.46 upbm affinity estimate (log intensity, higher = more binding, comparable within an allelic series)
CACCGGCC	9.22 upbm affinity estimate (log intensity, higher = more binding, comparable within an allelic series)	9.3 upbm affinity estimate (log intensity, higher = more binding, comparable within an allelic series)	9.31 upbm affinity estimate (log intensity, higher = more binding, comparable within an allelic series)	9.16 upbm affinity estimate (log intensity, higher = more binding, comparable within an allelic series)	9.17 upbm affinity estimate (log intensity, higher = more binding, comparable within an allelic series)	9.27 upbm affinity estimate (log intensity, higher = more binding, comparable within an allelic series)	6.75 upbm affinity estimate (log intensity, higher = more binding, comparable within an allelic series)	6.63 upbm affinity estimate (log intensity, higher = more binding, comparable within an allelic series)	6.3 upbm affinity estimate (log intensity, higher = more binding, comparable within an allelic series)
GATATTAA	11.2 upbm affinity estimate (log intensity, higher = more binding, comparable within an allelic series)	11.5 upbm affinity estimate (log intensity, higher = more binding, comparable within an allelic series)	11.2 upbm affinity estimate (log intensity, higher = more binding, comparable within an allelic series)	10.3 upbm affinity estimate (log intensity, higher = more binding, comparable within an allelic series)	10.5 upbm affinity estimate (log intensity, higher = more binding, comparable within an allelic series)	10.6 upbm affinity estimate (log intensity, higher = more binding, comparable within an allelic series)	–	–	–
ACTAATTC	11.6 upbm affinity estimate (log intensity, higher = more binding, comparable within an allelic series)	12.1 upbm affinity estimate (log intensity, higher = more binding, comparable within an allelic series)	11.8 upbm affinity estimate (log intensity, higher = more binding, comparable within an allelic series)	10.4 upbm affinity estimate (log intensity, higher = more binding, comparable within an allelic series)	10.9 upbm affinity estimate (log intensity, higher = more binding, comparable within an allelic series)	10.9 upbm affinity estimate (log intensity, higher = more binding, comparable within an allelic series)	–	–	–
AGCGCCGC	9.3 upbm affinity estimate (log intensity, higher = more binding, comparable within an allelic series)	9.34 upbm affinity estimate (log intensity, higher = more binding, comparable within an allelic series)	9.35 upbm affinity estimate (log intensity, higher = more binding, comparable within an allelic series)	9.22 upbm affinity estimate (log intensity, higher = more binding, comparable within an allelic series)	9.31 upbm affinity estimate (log intensity, higher = more binding, comparable within an allelic series)	9.31 upbm affinity estimate (log intensity, higher = more binding, comparable within an allelic series)	–	–	–
CGGGCCAC	9.16 upbm affinity estimate (log intensity, higher = more binding, comparable within an allelic series)	9.26 upbm affinity estimate (log intensity, higher = more binding, comparable within an allelic series)	9.31 upbm affinity estimate (log intensity, higher = more binding, comparable within an allelic series)	9.28 upbm affinity estimate (log intensity, higher = more binding, comparable within an allelic series)	9.41 upbm affinity estimate (log intensity, higher = more binding, comparable within an allelic series)	9.3 upbm affinity estimate (log intensity, higher = more binding, comparable within an allelic series)	–	–	–
CTGGGCCC	9.08 upbm affinity estimate (log intensity, higher = more binding, comparable within an allelic series)	8.93 upbm affinity estimate (log intensity, higher = more binding, comparable within an allelic series)	9.11 upbm affinity estimate (log intensity, higher = more binding, comparable within an allelic series)	8.97 upbm affinity estimate (log intensity, higher = more binding, comparable within an allelic series)	9.09 upbm affinity estimate (log intensity, higher = more binding, comparable within an allelic series)	9.02 upbm affinity estimate (log intensity, higher = more binding, comparable within an allelic series)	–	–	–
